Source: the OligoGym collection

What follows are sequences tested against NCAPG2 (assay: pooled miR-30 sensor sort-seq; sequence = guide strand). Conditions: shRNA.
Further: reference of the scale not given here.

Sequence	sensor-assay potency score (higher = more potent)
TTTACCTGCATTAATAACCAGG	-0.888
AACATCTTTACACACAGTCAGG	-1.69
TTGCAAAAACTCTCCAACCAGC	-0.983
TTCCATATTGTCTTCACCCTGG	-0.0247
TTGTCGTGGAGACTGTATCTGA	-0.323
TTCAATGCTATCCTCTTCCAAA	-0.814
TTGATGGTGAAAGTAACTCAGA	-1.15
TAGAACTCTGTAGTTTTCGTTC	-0.463

These sequences were tested against NCF1 in the same assay as above. Conditions: shRNA.

Sequence	sensor-assay potency score (higher = more potent)
AACATGTACACATAGTGCTGGC	-0.578
TTCCGCTTGGTGCTCTCGCTGC	-1
TGGAACTCGTAGATCTCGGTGA	0.128
TAAGGTTTTATGGAACTCGTAG	0.251
TTCATCTGACAGAACCACCAAC	-0.468
TCTGACAGAACCACCAACCGCT	0.511
TTTTGCAGGTACATGGACGGGA	0.437
TTTGTCTGGTTGTCCGTGGGGA	0.0821
TTATGGAACTCGTAGATCTCGG	-0.843
TTTTTTGTCTGGTTGTCCGTGG	0.905
TTGGTGCTCTCGCTGCAGCGGT	-1.07
TAGATCTCGGTGAAGCGCCGGT	0.272
